# Assay results as given in PubChem BioAssay AID1508601 (ICCB-Longwood Screening Facility, Harvard Medical School, 2020).
# Out of some 5,700 compounds screened, about 85 (1%) were called active. Cut-off read from the data, not from the text of the source: active = p53-positive nuclei above about 36% (passing the limit was not always enough); inactive = the rest. The sample as a whole holds a higher share of actives than the screen did.
# What was measured:
# [1] = nuclear p53 accumulation, HPV+ cells – imaging, p53-positive nuclei imaging, 24 h, 48 h (AID 1508601); conditions: 24/48 h
# [2] = biological target: Cellular tumor antigen p53 (Homo sapiens) (UniProt P04637); assay: as above; conditions: 24/48 h, stronger effect = higher value
# [3] = measured here: cell number at 24 h, Library stock concentration: 500 nM
# [4] = measured here: cell number at 24 h, Library stock concentration: 1.5 uM
# [5] = measured here: cell number at 24 h, Library stock concentration: 4.6 uM
# [6] = measured here: cell number at 24 h, Library stock concentration: 13.7 uM
# [7] = measured here: cell number at 24 h, Library stock concentration: 41 uM
# [8] = measured here: cell number at 24 h, Library stock concentration: 123 uM
# [9] = measured here: cell number at 24 h, Library stock concentration: 370 uM
# [10] = measured here: cell number at 24 h, Library stock concentration: 1.111 mM
# [11] = measured here: cell number at 24 h, Library stock concentration: 3.333 mM
# [12] = measured here: cell number at 24 h, Library stock concentration: 10 mM
# [13] = measured here: cell number at 48 h, Library stock concentration: 500 nM
# [14] = measured here: cell number at 48 h, Library stock concentration: 1.5 uM
# [15] = measured here: cell number at 48 h, Library stock concentration: 4.6 uM
# [16] = measured here: cell number at 48 h, Library stock concentration: 13.7 uM
# [17] = measured here: cell number at 48 h, Library stock concentration: 41 uM
# [18] = measured here: cell number at 48 h, Library stock concentration: 123 uM
# [19] = measured here: cell number at 48 h, Library stock concentration: 370 uM
# [20] = measured here: cell number at 48 h, Library stock concentration: 1.111 mM
# [21] = measured here: cell number at 48 h, Library stock concentration: 3.333 mM
# [22] = measured here: cell number at 48 h, Library stock concentration: 10 mM
# [23] = Library stock concentration: 500 nM
# [24] = Library stock concentration: 1.5 uM
# [25] = Library stock concentration: 4.6 uM
# [26] = Library stock concentration: 13.7 uM
# [27] = Library stock concentration: 41 uM
# [28] = Library stock concentration: 123 uM
# [29] = Library stock concentration: 370 uM
# [30] = Library stock concentration: 1.111 mM
# [31] = Library stock concentration: 3.333 mM
# [32] = Library stock concentration: 10 mM
# [33] = measured here: p53 positive nuclei at 24 h, Library stock concentration: 500 nM
# [34] = measured here: p53 positive nuclei at 24 h, Library stock concentration: 1.5 uM
# [35] = measured here: p53 positive nuclei at 24 h, Library stock concentration: 4.6 uM
# [36] = measured here: p53 positive nuclei at 24 h, Library stock concentration: 13.7 uM
# [37] = measured here: p53 positive nuclei at 24 h, Library stock concentration: 41 uM
# [38] = measured here: p53 positive nuclei at 24 h, Library stock concentration: 123 uM
# [39] = measured here: p53 positive nuclei at 24 h, Library stock concentration: 370 uM
# [40] = measured here: p53 positive nuclei at 24 h, Library stock concentration: 1.111 mM
# [41] = measured here: p53 positive nuclei at 24 h, Library stock concentration: 3.333 mM
# [42] = measured here: p53 positive nuclei at 24 h, Library stock concentration: 10 mM
# [43] = measured here: cell number at 24 h, concentration not given here
# [44] = measured here: cell number at 48 h, concentration not given here
# [45] = measured here: p53 positive nuclei at 24 h, concentration not given here
# Sequence of Cellular tumor antigen p53 (Homo sapiens) (P04637 whole entry, looked up): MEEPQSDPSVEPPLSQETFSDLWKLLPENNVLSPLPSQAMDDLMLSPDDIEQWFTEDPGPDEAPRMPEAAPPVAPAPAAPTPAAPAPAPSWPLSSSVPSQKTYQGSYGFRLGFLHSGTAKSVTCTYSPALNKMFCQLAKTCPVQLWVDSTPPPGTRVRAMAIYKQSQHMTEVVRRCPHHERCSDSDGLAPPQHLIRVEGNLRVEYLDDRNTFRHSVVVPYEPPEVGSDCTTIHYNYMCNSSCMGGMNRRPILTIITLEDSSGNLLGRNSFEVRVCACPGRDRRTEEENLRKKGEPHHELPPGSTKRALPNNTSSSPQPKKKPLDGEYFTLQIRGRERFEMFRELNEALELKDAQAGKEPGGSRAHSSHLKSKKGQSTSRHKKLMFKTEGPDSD
compound,measurement,setting,value
OCC1OC(n2cnc3c2NC=NCC3O)CC1O (configuration not stated),"nuclei count, normalised",[1]; [3],123%
same,"nuclei count, normalised",[1]; [4],117%
same,"nuclei count, normalised",[1]; [5],116%
same,"nuclei count, normalised",[1]; [6],127%
same,"nuclei count, normalised",[1]; [7],122%
same,"nuclei count, normalised",[1]; [8],124%
same,"nuclei count, normalised",[1]; [9],121%
same,"nuclei count, normalised",[1]; [10],120%
same,"nuclei count, normalised",[1]; [11],122%
same,"nuclei count, normalised",[1]; [12],117%
same,"nuclei count, normalised",[1]; [13],119%
same,"nuclei count, normalised",[1]; [14],112%
same,"nuclei count, normalised",[1]; [15],114%
same,"nuclei count, normalised",[1]; [16],119%
same,"nuclei count, normalised",[1]; [17],118%
same,"nuclei count, normalised",[1]; [18],113%
same,"nuclei count, normalised",[1]; [19],117%
same,"nuclei count, normalised",[1]; [20],114%
same,"nuclei count, normalised",[1]; [21],113%
same,"nuclei count, normalised",[1]; [22],114%
same,"p53-positive nuclei, normalised",[2]; [23],-0.173% (inactive)
same,"p53-positive nuclei, normalised",[2]; [24],-0.175% (inactive)
same,"p53-positive nuclei, normalised",[2]; [25],-0.091% (inactive)
same,"p53-positive nuclei, normalised",[2]; [26],-0.0972% (inactive)
same,"p53-positive nuclei, normalised",[2]; [27],0.0195% (inactive)
same,"p53-positive nuclei, normalised",[2]; [28],0.029% (inactive)
same,"p53-positive nuclei, normalised",[2]; [29],-0.058% (inactive)
same,"p53-positive nuclei, normalised",[2]; [30],-0.0904% (inactive)
same,"p53-positive nuclei, normalised",[2]; [31],-0.125% (inactive)
same,"p53-positive nuclei, normalised",[2]; [32],-0.0529% (inactive)
same,"p53-positive nuclei, normalised",[2]; [33],-0.0351%
same,"p53-positive nuclei, normalised",[2]; [34],-0.148%
same,"p53-positive nuclei, normalised",[2]; [35],-0.0281%
same,"p53-positive nuclei, normalised",[2]; [36],0.0187%
same,"p53-positive nuclei, normalised",[2]; [37],-0.0912%
same,"p53-positive nuclei, normalised",[2]; [38],-0.0944%
same,"p53-positive nuclei, normalised",[2]; [39],-0.0326%
same,"p53-positive nuclei, normalised",[2]; [40],-0.148%
same,"p53-positive nuclei, normalised",[2]; [41],-0.0881%
same,"p53-positive nuclei, normalised",[2]; [42],-0.148%
CC(C)C[C@H](NC(=O)[C@@H](O)[C@H](N)Cc1ccccc1)C(=O)O,"nuclei count, normalised",[1]; [43],97.2%
same,"nuclei count, normalised",[1]; [44],105%
same,"p53-positive nuclei, normalised",[2]; concentration not given here,-0.0349% (inactive)
same,"p53-positive nuclei, normalised",[2]; [45],-0.0296%
CC(C)CC(NC(=O)C(Cc1ccccc1)NC(=O)c1cnccn1)B(O)O (configuration not stated),"nuclei count, normalised","[1]; measured here: cell number at 24 h, Library stock concentration: 3.33 mM",47.9%
same,"nuclei count, normalised","[1]; measured here: cell number at 48 h, Library stock concentration: 3.33 mM",41.9%
same,"p53-positive nuclei, normalised",[2]; Library stock concentration: 3.33 mM,106% (active)
same,"p53-positive nuclei, normalised","[2]; measured here: p53 positive nuclei at 24 h, Library stock concentration: 3.33 mM",125%
CC(C)CC(NC(=O)C(O)C(N)Cc1ccccc1)C(=O)O (configuration not stated),"nuclei count, normalised","[1]; measured here: cell number at 24 h, Library stock concentration: 80 uM",115%
same,"nuclei count, normalised","[1]; measured here: cell number at 24 h, Library stock concentration: 400 uM",119%
same,"nuclei count, normalised","[1]; measured here: cell number at 24 h, Library stock concentration: 2 mM",104%
same,"nuclei count, normalised",[1]; [12],105%
same,"nuclei count, normalised","[1]; measured here: cell number at 48 h, Library stock concentration: 80 uM",111%
same,"nuclei count, normalised","[1]; measured here: cell number at 48 h, Library stock concentration: 400 uM",113%
same,"nuclei count, normalised","[1]; measured here: cell number at 48 h, Library stock concentration: 2 mM",108%
same,"nuclei count, normalised",[1]; [22],111%
same,"p53-positive nuclei, normalised",[2]; Library stock concentration: 80 uM,-0.159% (inactive)
same,"p53-positive nuclei, normalised",[2]; Library stock concentration: 400 uM,-0.07% (inactive)
same,"p53-positive nuclei, normalised",[2]; Library stock concentration: 2 mM,-0.0155% (inactive)
same,"p53-positive nuclei, normalised",[2]; [32],0.0117% (inactive)
same,"p53-positive nuclei, normalised","[2]; measured here: p53 positive nuclei at 24 h, Library stock concentration: 80 uM",-0.122%
same,"p53-positive nuclei, normalised","[2]; measured here: p53 positive nuclei at 24 h, Library stock concentration: 400 uM",0.00728%
same,"p53-positive nuclei, normalised","[2]; measured here: p53 positive nuclei at 24 h, Library stock concentration: 2 mM",-0.122%
same,"p53-positive nuclei, normalised",[2]; [42],0.0829%
CC(=O)NC(CSC(=S)NSc1ccc(SNC(=S)SCC(NC(C)=O)C(=O)O)cc1)C(=O)O (configuration not stated),"nuclei count, normalised",[1]; [3],115%
same,"nuclei count, normalised",[1]; [4],108%
same,"nuclei count, normalised",[1]; [5],110%
same,"nuclei count, normalised",[1]; [6],114%
same,"nuclei count, normalised",[1]; [7],121%
same,"nuclei count, normalised",[1]; [8],119%
same,"nuclei count, normalised",[1]; [9],107%
same,"nuclei count, normalised",[1]; [10],105%
same,"nuclei count, normalised",[1]; [11],89.8%
same,"nuclei count, normalised",[1]; [12],64.7%
same,"nuclei count, normalised",[1]; [13],111%
same,"nuclei count, normalised",[1]; [14],111%
same,"nuclei count, normalised",[1]; [15],109%
same,"nuclei count, normalised",[1]; [16],109%
same,"nuclei count, normalised",[1]; [17],108%
same,"nuclei count, normalised",[1]; [18],108%
same,"nuclei count, normalised",[1]; [19],106%
same,"nuclei count, normalised",[1]; [20],105%
same,"nuclei count, normalised",[1]; [21],95.8%
same,"nuclei count, normalised",[1]; [22],68.4%
same,"p53-positive nuclei, normalised",[2]; [23],-0.0484% (inactive)
same,"p53-positive nuclei, normalised",[2]; [24],-0.0573% (inactive)
same,"p53-positive nuclei, normalised",[2]; [25],0.0306% (inactive)
same,"p53-positive nuclei, normalised",[2]; [26],-0.0501% (inactive)
same,"p53-positive nuclei, normalised",[2]; [27],-0.00296% (inactive)
same,"p53-positive nuclei, normalised",[2]; [28],-0.123% (inactive)
same,"p53-positive nuclei, normalised",[2]; [29],-0.0406% (inactive)
same,"p53-positive nuclei, normalised",[2]; [30],0.162% (inactive)
same,"p53-positive nuclei, normalised",[2]; [31],-0.108% (inactive)
same,"p53-positive nuclei, normalised",[2]; [32],6.19% (inactive)
same,"p53-positive nuclei, normalised",[2]; [33],-0.173%
same,"p53-positive nuclei, normalised",[2]; [34],-0.118%
same,"p53-positive nuclei, normalised",[2]; [35],-0.113%
same,"p53-positive nuclei, normalised",[2]; [36],-0.173%
same,"p53-positive nuclei, normalised",[2]; [37],-0.0102%
same,"p53-positive nuclei, normalised",[2]; [38],-0.173%
same,"p53-positive nuclei, normalised",[2]; [39],-0.0536%
same,"p53-positive nuclei, normalised",[2]; [40],0.0142%
same,"p53-positive nuclei, normalised",[2]; [41],-0.0287%
same,"p53-positive nuclei, normalised",[2]; [42],16%
COc1cccc2ccc(-c3ccc(C(=O)N(C)C)cc3)nc12,"nuclei count, normalised",[1]; [43],97.5%
same,"nuclei count, normalised",[1]; [44],101%
same,"p53-positive nuclei, normalised",[2]; concentration not given here,0.00257% (inactive)
same,"p53-positive nuclei, normalised",[2]; [45],0.1%
c1ccc(C(OC2CCN(CCCc3nn[nH]n3)CC2)c2ccccc2)cc1,"nuclei count, normalised",[1]; [43],101%
same,"nuclei count, normalised",[1]; [44],102%
same,"p53-positive nuclei, normalised",[2]; concentration not given here,0.0542% (inactive)
same,"p53-positive nuclei, normalised",[2]; [45],0.308%
